Inhibition of ligand binding data for 39 molecules are collected here from PubChem BioAssay AID1211 (NMMLSC, 2008).

Molecules are shown by their SMILES. A number with no mark means an inactive call. Activity calls are given as the source filed them. How the calls were made is not given here.

Estrogen receptor (Homo sapiens), sequence (P03372 whole entry, looked up): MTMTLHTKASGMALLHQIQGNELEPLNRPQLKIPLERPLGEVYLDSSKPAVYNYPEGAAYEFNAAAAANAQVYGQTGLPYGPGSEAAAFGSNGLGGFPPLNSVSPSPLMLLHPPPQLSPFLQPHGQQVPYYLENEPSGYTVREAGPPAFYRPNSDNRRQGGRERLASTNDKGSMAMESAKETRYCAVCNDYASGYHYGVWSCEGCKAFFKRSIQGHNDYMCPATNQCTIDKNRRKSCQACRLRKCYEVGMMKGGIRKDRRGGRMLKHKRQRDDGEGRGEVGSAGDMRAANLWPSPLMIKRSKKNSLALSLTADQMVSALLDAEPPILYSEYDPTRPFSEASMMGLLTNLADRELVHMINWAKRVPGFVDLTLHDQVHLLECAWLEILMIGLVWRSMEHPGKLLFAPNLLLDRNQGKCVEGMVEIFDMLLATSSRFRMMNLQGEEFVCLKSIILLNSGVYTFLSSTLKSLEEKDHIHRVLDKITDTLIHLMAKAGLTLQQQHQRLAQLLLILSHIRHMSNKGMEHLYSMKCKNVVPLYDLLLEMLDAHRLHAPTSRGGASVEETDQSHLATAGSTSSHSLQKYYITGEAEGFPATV

The assay concerns the target Estrogen receptor (Homo sapiens) (UniProt P03372). The assay is described as follows: ERalpha ligand binders by competition, primary screen, cell-based, Cos7 ERalpha-GFP, flow cytometry (AID 1211).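 Further: 0% = DMSO vehicle wells and 100% = no E2-Alexa633 signal left.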 As to conditions: fluorescent ligand competition, at 10 µM, hits give high values. On the technique in general: Flow cytometry measures light scatter and fluorescence of single cells or particles in a stream.
As for `O=C1C(c2ccnc3ccccc23)=C(O)c2ccccc21`, the inhibition of ligand binding is 26%. With `Cc1ccc(-c2n[nH]c(=S)n2/N=C/C=C/c2ccccc2[N+](=O)[O-])cc1`, the inhibition of ligand binding is 1%. Take `O=C(CSc1nnc(Nc2ccccc2F)s1)NCc1ccco1`: the inhibition of ligand binding was 3%. As to `Cc1ccc(-c2n[nH]c(=S)n2/N=C/C=C\c2ccccc2[N+](=O)[O-])cc1`, the inhibition of ligand binding is 40%. Next, `Cc1oc2cc(O)ccc2c(=O)c1Oc1ccccc1`: 58% (active); `C=CCn1c(=O)c(C#N)cc2c(=O)n3ccccc3nc21`: 38%.

As to `CSC1=N/C(=C\c2ccc(Br)o2)C(=O)S1`, the inhibition of ligand binding is 12%. The figure for `O=C(Oc1ccc2c(c1)OCO2)c1cc2c(s1)CCC2` is 32%; for `CCOC(=O)c1c(/N=C/c2ccc(O)cc2O)sc2c1CCC2` it is 58%; for `CN(C)CC(=O)N1c2ccccc2CCc2ccc(NC(=O)c3ccc(N)cc3)cc21` it is 44%. In the case of `Cc1nnc(Oc2ccccc2F)c2ccccc12`, the inhibition of ligand binding is 36%. Next, `COc1cc(/C=C2\OC(=O)c3c(OC)cccc32)ccc1O`: 24%; `COc1ccc(C2C=C(c3ccc(Cl)cc3)Nc3nc(NC(C)=O)nn32)cc1` (centres undefined): 42%; `O=C(COC(=O)c1ccccc1Oc1ccccc1)NCc1ccco1`: 13%. As to `O=C(N/N=C/c1cccc(Oc2ccc([N+](=O)[O-])cc2[N+](=O)[O-])c1)c1cncc(Br)c1`, the inhibition of ligand binding was 21%. The figure for `COc1ccc(Cn2c(=O)[nH]c3cc(C(=O)NCc4ccc5c(c4)OCO5)ccc3c2=O)cc1` is 23%. `Cc1snc2sc(C(=O)c3ccc(Br)cc3)c(N)c12`: the inhibition of ligand binding was 48%.

As to `C[C@]12CC[C@@H]3c4ccc(O[C@@H]5O[C@H](C(=O)O)[C@@H](O)[C@H](O)[C@H]5O)cc4CC[C@H]3[C@@H]1C[C@@H](O)[C@@H]2O`, the inhibition of ligand binding is 72% (active). Turning to `N=c1c(C(=O)NCc2ccc(F)cc2)cc2c(=O)n3ccccc3nc2n1Cc1cccnc1`, the inhibition of ligand binding is 44%. As to `Cc1c(C(=O)OCc2ccccc2)[nH]c2c1C(=O)CC(c1ccco1)C2` (centres undefined), the inhibition of ligand binding is 37%. As to `CCC1=NN2C(=N)/C(=C\c3ccc(SCc4ccco4)o3)C(=O)N=C2S1`, the inhibition of ligand binding is 22%.

Regarding `Cc1cccn2c(=O)c3cc(C(=O)O)n(C)c3nc12`, the inhibition of ligand binding was 33%. For the molecule `O=C(Nc1ccc2nn(-c3ccccc3)nc2c1)c1ccc2c(c1)OCO2`, the inhibition of ligand binding is 15%.

As to `O=C(Nc1cccc(-c2cnc3ccccc3n2)c1)c1cccc(NC(=O)c2ccco2)c1`, the inhibition of ligand binding is 68% (active). Next, `Oc1ccccc1C1=Nc2ccccc2N=C(c2cccs2)C1`: 1%. Next, `O=C(c1cc2c(s1)CCC2)N1CCN(c2ccccc2)CC1`: 16% (active). For the molecule `COCCNC(=O)c1c(N)n(/N=C/c2cccs2)c2nc3ccccc3nc12`, the inhibition of ligand binding is 41%. The figure for `COc1cccc([C@@H]2Oc3ccc(OC)cc3C(=O)[C@H]2O)c1` is 37%; for `Cc1ccc(Oc2cc(N3CCOCC3)nc(-c3ccccc3)n2)cc1` it is 13% (active); for `NC(=O)c1oc2ccccc2c1NC(=O)c1nc2ccccc2s1` it is 43%. The figure for `O=C(O)C1CSC(c2coc3ccccc3c2=O)N1` (centres undefined) is 6%; for `COc1ccc(NC(=O)CSc2nc3ccccc3c3nc4ccccc4n23)cc1` it is 23%. Take `COc1ccc(C(Nc2ccccn2)c2oc(CO)cc(=O)c2O)cc1` (centres undefined): the inhibition of ligand binding was 32%. Next, `COc1ccc(/C=N/NC(=O)c2nc(-c3ccccc3)cc(-c3ccccc3)n2)cc1O`: 56% (active); `O=C(NNC(=O)c1ccc(SCC2CCCO2)c([N+](=O)[O-])c1)c1ccc(Cl)c([N+](=O)[O-])c1` (centres undefined): 35%; `Nc1ccc2nc(-c3cccs3)[nH]c2c1`: 10%. As for `COc1ccc(-n2c(SCC(=O)Nc3nccs3)nc3sc4c(c3c2=O)CCN(C)C4)cc1`, the inhibition of ligand binding is 30%. The figure for `Nc1ccc(-c2cc(-c3cccc(N)c3)nc(-c3ccccc3)n2)cc1` is 42%; for `CCOC(=O)C1=c2/c(=C/c3ccccc3OC)c(N)c(C#N)n2C(=O)C(c2ccccc2OC)S1` (centres undefined) it is 34%.
